# Compounds with a hit are over-represented: about 7.3% of the library has one in this group of screens.
# ELG1 genotoxic – qHTS screen for small molecules that induce genotoxicity in human embryonic kidney (HEK293T) cells expressing luciferase-tagged ELG1 | HEK293T ELG1-luciferase reporter, luminescence, 16 h | 330,000 tested, 1.3% active | Potency, µM (top dose mostly 46 µM), without a hit: top-dose activity change, positive = activation, usual class: activators; also: % of control where 0% means no effect; nearly all actives have a fitted effect of over 60% in size
#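 Step 1: seed 2,000 HEK293T ELG1-luciferase cells per well. Step 2: add compound or DMSO, incubate 16 hr at 37 °C. Step 3: ONE-Glo, 30 min at room temperature, read luminescence.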
# p53 reactivator – qHTS assay for re-activators of p53 using a Luc reporter; H1299 p53-A138V BP100-luciferase reporter, luminescence, 24 h; Potency, µM (highest dose often 92.2 µM), inactives show at the highest dose activity change, positive = activation, hits mostly activators; 320,000 tested, 0.063% active; also: % of control where 0% means no effect; nearly all actives have a fitted effect of over 45% in size
#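 H1299 (p53-null), stable ts p53-A138V + BP100-Luc; 1000 cells/well, Opti-MEM/10% FBS; cpd 4 pt, 1:5; 24 h, 37 deg C, 5% CO2; detection reagent 10 min RT; luminescence.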
# FLuc modulator – qHTS profiling assay for firefly luciferase inhibitor/activator using purifed enzyme and Km concentrations of substrates (counterscreen for miR-21 project) | Potency, µM (top dose mostly 57.5 µM), for inactives: at the top dose activity change, negative = inhibition, most hits filed as inhibitors | purified FLuc, Km substrates, luminescence inhibition | 360,000 tested, 6.9% active;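 also: plate controls were vehicle for no effect and reference inhibitor for full effect; nearly all actives have a fitted effect of over 55% in size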
# Target sequence (P08659 whole entry, looked up): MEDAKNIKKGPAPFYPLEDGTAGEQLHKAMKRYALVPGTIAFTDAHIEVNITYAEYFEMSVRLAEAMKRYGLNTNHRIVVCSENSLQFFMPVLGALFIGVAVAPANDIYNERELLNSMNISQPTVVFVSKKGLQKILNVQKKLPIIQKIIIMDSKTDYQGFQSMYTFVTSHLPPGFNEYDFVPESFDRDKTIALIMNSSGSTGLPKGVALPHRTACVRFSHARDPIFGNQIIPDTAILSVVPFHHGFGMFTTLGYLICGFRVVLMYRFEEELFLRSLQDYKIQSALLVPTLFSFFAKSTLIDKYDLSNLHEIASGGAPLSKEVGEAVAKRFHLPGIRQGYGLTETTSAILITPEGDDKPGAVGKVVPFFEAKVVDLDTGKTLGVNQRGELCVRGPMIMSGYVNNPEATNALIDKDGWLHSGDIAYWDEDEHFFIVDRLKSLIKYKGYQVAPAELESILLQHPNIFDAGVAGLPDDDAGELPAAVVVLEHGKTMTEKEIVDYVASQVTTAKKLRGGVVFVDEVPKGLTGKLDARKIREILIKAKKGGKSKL
#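 Purified P. pyralis luciferase (10nM final) with 10uM D-luciferin and 10uM ATP (Km levels) in 50mM Tris acetate pH 7.5, 10mM Mg acetate, 0.01% Tween-20, 0.05% BSA; qHTS 6-point titration, ~60 µM downward; luminescence read.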
# SMN2 splice enh – qHTS Assay for Enhancers of SMN2 Splice Variant Expression. HEK293 SMN2-luciferase splicing reporter, luminescence, 30-36 h. Potency, µM (doses to about 46.1 µM), for inactives: top-dose activity change, positive = activation, most hits filed as activators. 210,000 tested, 2.8% active. AID 1458, 2008; also: % of control where 0% means no effect; nearly all actives have a fitted effect of over 55% in size
#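 HEK293 cells carry an SMN2 minigene-luciferase reporter in which exon 7 inclusion puts luciferase in frame. Cells were seeded at 2000 cells/well, attached for 10-12 hours, then exposed to compounds for 30-36 hours at 37C before ONE-Glo luminescence.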
# Rab9 prom act – qHTS Assay for Rab9 Promoter Activators. Huh7 Rab9 promoter-luciferase reporter, luminescence, 24 h. Potency, µM (doses to about 9.22 µM), for inactives: at the top dose activation, negative = inhibition, most hits filed as activators. 320,000 tested, 2.8% active. AID 485297, 2010; also: % of control where 0% means no effect; nearly all actives have a fitted effect of over 60% in size
#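 Huh7 cells stably carrying a Rab9 promoter-luciferase reporter, 1500 cells per well in OP-MEM I with 10% FBS, treated with compound 24 hours at 37C. Luciferase activity read by luminescence after 10 minutes with Amplite reagent.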
# NPC1 prom act – qHTS Assay for NPC1 Promoter Activators. Potency, µM (top dose mostly 9.22 µM), without a hit: at the top dose activation, hits mostly activators. Huh7 NPC1 promoter luciferase reporter, 24 h. 320,000 tested, 2.4% active. AID 485313, 2010; also: % of control where 0% means no effect; nearly all actives have a fitted effect of over 60% in size
#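 Quantitative HTS used a cell-based reporter: Huh7 cells stably bearing the NPC1 promoter upstream of luciferase were treated with compounds for 24 h, and promoter activation was read as luminescence.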
# An asterisk follows results filed as active; ? = inconclusive; / = not tested or not shown; [ ] = remark or other dose. Calls follow the shape of the dose curve; as a rule, active = well fitted curve in the direction sought with a large enough effect; inconclusive = small, poorly fitted or top-dose-only effect, or another doubt; inactive = no such curve, though single readings can be large; an effect the other way counts as inactive or inconclusive. Potency is read from the fitted curve at half-maximal effect.
SMILES,ELG1 genotoxic,p53 reactivator,FLuc modulator,SMN2 splice enh,Rab9 prom act,NPC1 prom act
C(=C\c1nccc2c1[nH]c1ccccc12)/c1ccccc1,-5%,12%,7.6µM*,/,?,?
CCN(C(=O)Cn1c(C(=O)OC)cc2oc3ccccc3c21)c1cccc(C)c1,/,/,-12%,-24%,/,/
Cc1ccc2scc(N3CCN(c4ccccc4)CC3)c(=O)c2c1,/,/,17µM*,/,/,/
O=C(NNC(=S)Nc1ccccc1)c1ccc(O)cc1,?,11%,?,/,3.5µM*,3.5µM*
CC(=O)O[C@]12CC[N@+]3(C)CCCC[C@@H]3[C-]1Nc1ccccc12,/,/,/,4%[9.22 µM],/,/
COc1ccc(-c2cn3nc(N4CCCC(C(=O)Nc5cc(C)cc(C)c5)C4)sc3n2)cc1 (stereo unspecified),/,/,-19%,/,/,/
Cn1c(=O)c(C(=O)Nc2cnccn2)c(O)c2ccccc21,16%,28%,2%,13µM*,?,13%
O=C(NC1CCSC1=O)c1ccccc1 (stereo unspecified),2%,-1%,-1%,15%,-1%,-2%
O=C(COC(=O)C1COc2ccccc2O1)Nc1cccc(S(=O)(=O)N2CCCCC2)c1 (stereo unspecified),10%,1%,-2%,5%,1%,-6%
COc1ccc(N2CCN(C(=O)Cn3nnc(-c4ccc(N(C)C)cc4)n3)CC2)cc1,22%,4%,3%,-43%,-6%,-1%
Cc1cccc(NC(=O)Cn2nc(-c3ccccc3)c3cnc4ccccc4c32)c1,/,/,0%,/,/,/
Cc1ccc(C(=O)NC2CCc3ccccc3C2=O)cc1 (stereo unspecified),5%,22%,12µM*,13µM*,2.2µM*,2.5µM*
CC(O)(CS(=O)(=O)Cc1ccccc1)C(=O)Nc1ccc(C(F)(F)F)cc1 (stereo unspecified),-5%,-5%,-2%,4%,-1%,-2%
CC(=O)c1sc(NC(=O)c2ccc(C)c(C)c2)nc1C,5%,?,2.4µM*,8.9µM*,1.8µM*,1.6µM*
COc1ccc(NC(=O)c2c(Cl)nc3ccccn23)cc1,?,0%,?,?,3.2µM*,30%
Cc1ccsc1/C=C1\SC(=S)N(CC2CCCO2)C1=O (stereo unspecified),?,17%,11µM*,18%,?,13%
Cc1ccc(C(=O)Nc2ccc(C(=O)/C=C/c3cccs3)cc2)cc1,-3%,16%,12µM*,-8%,?,?
COc1ccc(CNC(=O)CN2C(=O)CC(c3ccccc3)=Nc3ccccc32)cc1,-2%,3%,3%,/,3%,-4%
Cc1ccccc1-c1noc(-c2ccccc2OCC(=O)Nc2ccccc2[N+](=O)[O-])n1,/,/,4%,/,/,/
O=C(c1ccco1)N1CCN(C(=O)c2cc(-c3ccccn3)nc3ccc(Cl)cc23)CC1,-12%,-9%,19µM*,-1%,-9%,-3%
Cc1ccc(-c2cn3nc(N4CCCC(C(=O)Nc5ccc(F)cc5)C4)sc3n2)cc1 (stereo unspecified),/,/,12µM*,/,/,/
COC(=O)c1ccc(/C=C2/SC(=S)N(CCC(=O)NCCCN3CCOCC3)C2=O)cc1,0%,25%,?,/,-4%,-3%
O=C(Nc1ccc(Cl)c(Cl)c1)N1CC=CCC1,?,?,12µM*,?,3.5µM*,2.5µM*
Cc1nc(S/C(=C/c2ccc(-c3ccc(Cl)cc3)o2)C(=O)O)n[nH]1,6%,5%,8.5µM*,-36%,-1%,13%
COc1ccccc1N1CCN(C(=O)CSc2nc(-c3ccc(C(C)C)cc3)no2)CC1,/,/,2.1µM*,/,/,/
SMILES,ELG1 genotoxic,p53 reactivator,FLuc modulator,SMN2 splice enh,Rab9 prom act,NPC1 prom act
Cc1nc2cc(-c3cccc(Cl)c3)nn2c(N2CCN(C(=O)c3ccco3)CC2)c1C,0%,?,17µM*,-5%,3%,-2%
Cn1cc(SCC(=O)NCCc2ccccc2)c2ccccc21,-1%,-2%,4%,-22%,-10%,-1%
CCCCC(=O)Nc1cccc(-c2nc3ncccc3o2)c1,0%,-4%,-16%,-29%,5%,-1%
CCCCCC(=O)Nc1ccc(N2CCN(CC)CC2)c(Cl)c1,18µM*,?,?,?,28%,?
c1ccc(OCCCn2nnc(-c3cccnc3)n2)cc1,6%,1%,-3%,-11%,1%,-6%
O=C(CSc1ncnc2c1cnn2-c1ccccc1)NCC1CCCO1 (stereo unspecified),-7%,-2%,-19%,/,4%,10%
CCc1ccccc1Nc1nn2c(=O)c3ccc(C(=O)NCCCOC(C)C)cc3nc2s1,/,/,3%,/,-6%,0%
CCOC(=O)c1cc(=O)n2c(nc3ccccc32)[nH]1,13%,12%,24µM*,/,?,28%
CCn1c(-c2ccccc2)csc1=Nc1ccc(S(=O)(=O)O)cc1,0%,-14%,3.8µM*,-18%,?,?
C=CCOC(=O)c1ccc(N2CCN(c3ccccc3)CC2)nc1,4%,17%,17µM*,/,21%,23%
COCCN=C1Sc2nc3cc(C)c(C)cc3cc2CN1Cc1cccs1,3%,14%,-7%,/,17%,0%
CC(c1ccco1)N(C(=O)c1ccccc1NS(=O)(=O)c1ccc(Cl)c([N+](=O)[O-])c1)c1ccccn1 (stereo unspecified),-3%,2%,-1%,-11%,-4%,3%
O=C(Nc1ccccc1C(=O)O)c1cccc(S(=O)(=O)N2CCCC2)c1,/,/,12µM*,6%,/,/
CCn1c(=NC(=O)c2ccco2)sc2cccc(F)c21,15µM*,19%,17µM*,16µM*,10%,5%
O=C(CSc1nnc(CCCOc2ccc(Cl)cc2Cl)o1)Nc1ccc(C(=O)O)cc1,4%,-3%,5.4µM*,9%,-6%,1%
CCOc1cc(/C=C/C(=O)OCC(=O)NCc2ccco2)cc(Cl)c1OC,2%,-5%,0%,/,-6%,-5%
Cc1cccc(C(=O)NNC(=O)C23CC4CC(CC(C4)C2)C3)c1O,23%,13%,15µM*,/,14%,-4%
Cc1ccc(C)c(CN2C(=O)c3ccccc3S(=O)(=O)c3ccc(C(=O)N(C)C4CCCCC4)cc32)c1,/,/,-1%,-27%,/,/
O=c1cc(Cl)[nH]c(=O)n1CCNc1ncc(C(F)(F)F)cc1Cl,13%,?,13µM*,?,3.2µM*,?
CC(=O)Nc1ccc(-c2csc(NCc3ccco3)n2)cc1,?,?,7.6µM*,13µM*,2µM*,2.5µM*
Cc1c(NC(=O)CSc2nc3ccccc3s2)c(=O)n(-c2ccccc2)n1C,7%,-4%,-1%,-6%,18%,0%
COc1cc(-c2nnn(CC(=O)NC3CCS(=O)(=O)C3)n2)ccc1OCc1ccccc1 (stereo unspecified),?,7%,12µM*,?,18%,?
